Measured values reported in the supplement of paper PMC13380429.

Tested on: Vero E6 infected with SARS-CoV-2
Assay: inhibition of SARS-CoV-2 cytopathic effect; higher = more antiviral protection, active = above 15
Conditions: 48 h

Measured: inhibition of SARS-CoV-2 cytopathic effect

CCc1cnc(N2CCC(c3nc(COc4ccc(-n5cnnn5)cc4)cs3)CC2)nc1
inactive: 1 nM 1.55% | 8.33 nM -3.29% | 100 nM -4.15% | 833.33 nM -3.29% | 10000 nM 0.22%

Cc1ccc(-c2n[nH]c3c2C(c2cccc(O)c2)N(c2ccc(C(=O)O)cc2)C3=O)cc1 (stereo not given)
inactive: 1 nM -0.75% | 8.33 nM -0.46% | 100 nM 3.03% | 833.33 nM 3.6% | 10000 nM 5.17%

CCNCCS(=O)(=O)NC[C@@]1(c2ccccc2)SC(NC(=O)C(C)(C)C)=NN1C(=O)C(C)(C)C [litronesib]
inactive: 1 nM 2.17% | 8.33 nM 5.24% | 100 nM 2.46% | 833.33 nM 0.96% | 10000 nM 0.39%

CC(=O)c1ccc2c(c1)C(=O)C1(CC1)O2 [spizofurone]
inactive: 1 nM -4.51% | 8.33 nM 5.43% | 100 nM 0.26% | 833.33 nM 0.65% | 10000 nM 2.1%

CN(Cc1cc(Br)cc(Br)c1N)C1CCCCC1 [bromhexine]
inactive: 1 nM 0.85% | 8.33 nM 0.02% | 100 nM 2.7% | 833.33 nM 3.11% | 10000 nM 11.6%

O=C(O)/C=C/c1ccc(-c2ccc(O)c(C34CC5CC(CC(C5)C3)C4)c2)cc1 [adarotene]
inactive: 1 nM -0.41% | 8.33 nM -0.4% | 100 nM 0.7% | 833.33 nM -4.11% | 10000 nM -6.23%

CC(C)[N+](C)(CCOC(=O)C1c2ccccc2Oc2ccccc21)C(C)C [propantheline]
inactive: 1 nM 0.61% | 8.33 nM 0.91% | 100 nM -0.81% | 833.33 nM -1.32% | 10000 nM -0.04%
